Results filed as inconclusive are left out. Calls of active or inactive are those of the source. Calls follow the shape of the dose curve; as a rule, active = well fitted curve in the direction sought with a large enough effect in the repeat runs; inconclusive = weak or mixed curves; inactive = no such curve, though single readings can be large; an effect the other way counts as inactive or inconclusive.
Assays:
[1] = Human pregnane X receptor (PXR) small molecule agonists, qHTS cell viability counter screen (AID 1346977); also: nearly all actives have a fitted effect of over 50% in size; also: potency is read from the fitted curve at half-maximal effect
Method in brief: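 PXR-Luc HepG2 cells in medium with 5% charcoal-stripped FBS were pre-incubated 5hr, then exposed to compounds for 24hr at 37C. Viability was read in the same wells by CellTiter-Fluor fluorescence, reagent added after 23hr with a 1hr incubation.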

[2] = Caspase-3/7 induction in HepG2 cells by small molecules, qHTS assay (AID 1346978); also: nearly all actives have a fitted effect of over 15% in size
Method in brief: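 Caspase-3/7 induction was measured by Caspase-Glo 3/7 luminescence (30 min, room temperature) after a 17 hr compound exposure of wild-type HepG2 cells seeded at 2,000 per well and pre-incubated 5 hr.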

[3] = Caspase-3/7 induction in CHO-K1 cells by small molecules, qHTS cell viability counter screen (AID 1346979); also: nearly all actives have a fitted effect of over 35% in size; also: potency is read from the fitted curve at half-maximal effect
Method in brief: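 Wild-type CHO-K1 cells were seeded at 1,500 per well, rested 5hr at 37 C, then exposed to compounds in DMSO. After 16hr, CellTiter-Fluor reagent was added and fluorescence read 1hr later as the viability measure.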

[4] = Caspase-3/7 induction in CHO-K1 cells by small molecules, qHTS assay (AID 1346980); also: nearly all actives have a fitted effect of over 15% in size
Method in brief: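 Luminescent Caspase-Glo 3/7 read (30min, room temperature) quantified apoptosis induction. Cells were wild-type CHO-K1, treated with compound for 17hr at 37 C and 5% CO2.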

[5] = molecular target: Nuclear receptor subfamily 1 group I member 2 (Homo sapiens) (UniProt O75469); assay: Human pregnane X receptor (PXR) small molecule agonists, qHTS assay (AID 1346982); also: nearly all actives have a fitted effect of over 35% in size; also: potency is read from the fitted curve at half-maximal effect
Sequence of Nuclear receptor subfamily 1 group I member 2 (Homo sapiens) (O75469 whole entry, looked up): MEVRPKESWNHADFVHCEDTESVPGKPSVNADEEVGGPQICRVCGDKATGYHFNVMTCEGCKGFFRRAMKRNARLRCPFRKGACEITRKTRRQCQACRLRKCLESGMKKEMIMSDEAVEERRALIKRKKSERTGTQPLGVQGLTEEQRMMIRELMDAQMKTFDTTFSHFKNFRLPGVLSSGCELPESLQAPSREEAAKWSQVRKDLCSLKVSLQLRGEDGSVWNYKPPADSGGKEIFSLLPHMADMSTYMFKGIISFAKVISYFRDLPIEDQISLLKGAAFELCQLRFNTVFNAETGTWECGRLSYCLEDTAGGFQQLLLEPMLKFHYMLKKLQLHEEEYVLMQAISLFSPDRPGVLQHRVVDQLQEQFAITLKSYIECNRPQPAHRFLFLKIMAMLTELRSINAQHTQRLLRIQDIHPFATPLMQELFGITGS
Method in brief: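 HepG2 PXR-Luc reporter line, 5% charcoal-stripped FBS; 5 hr pre-incubation, compound (DMSO) 24 hr at 37 C/5% CO2; ONE-Glo 30 min RT; luminescence read-out.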

[6] = Caspase-3/7 induction in HepG2 cells by small molecules, qHTS cell viability counter screen (AID 1346981); also: nearly all actives have a fitted effect of over 30% in size; also: potency is read from the fitted curve at half-maximal effect
Method in brief: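 Fluorescence read-out of live-cell protease activity (CellTiter-Fluor) after 1 hr with reagent. This was measured in the same wells as the caspase-3/7 luminescence, on HepG2 cells exposed to DMSO-dissolved compounds for 16 hr at 37 C.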

[7] = molecular target: Cytochrome P450 2D6 (Homo sapiens) (UniProt P10635); assay: Cytochrome P450 Family 2 Subfamily D Member 6 (CYP2D6) small molecule antagonists: luciferase reporter qHTS assay (AID 1671196); also: nearly all actives have a fitted effect of over 50% in size; also: potency is read from the fitted curve at half-maximal effect
Sequence of Cytochrome P450 2D6 (Homo sapiens) (P10635 whole entry, looked up): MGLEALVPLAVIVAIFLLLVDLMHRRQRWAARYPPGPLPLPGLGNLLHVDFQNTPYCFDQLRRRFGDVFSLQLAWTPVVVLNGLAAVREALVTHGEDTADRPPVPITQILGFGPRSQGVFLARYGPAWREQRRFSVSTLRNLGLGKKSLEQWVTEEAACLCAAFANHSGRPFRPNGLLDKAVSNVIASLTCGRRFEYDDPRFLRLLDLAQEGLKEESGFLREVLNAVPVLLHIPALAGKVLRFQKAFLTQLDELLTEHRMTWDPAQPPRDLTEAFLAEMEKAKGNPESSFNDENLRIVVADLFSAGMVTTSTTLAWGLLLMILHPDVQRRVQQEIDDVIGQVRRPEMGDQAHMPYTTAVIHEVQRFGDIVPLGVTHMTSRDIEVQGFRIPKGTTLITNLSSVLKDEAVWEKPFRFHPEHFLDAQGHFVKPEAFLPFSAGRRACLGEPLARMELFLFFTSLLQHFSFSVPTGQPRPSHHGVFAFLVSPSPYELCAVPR
Method in brief: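 Luminogenic proluciferin substrate, CYP2D6 enzyme; 10 min RT preincubation with compound, NADPH regeneration system added, 1 h RT. Stop/detection reagent, 20 min RT, luminescence read (RLU). Signal proportional to CYP activity.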

[8] = molecular target: Nuclear receptor subfamily 1 group I member 2 (Rattus norvegicus) (UniProt Q9R1A7); assay: Rat pregnane X receptor (rPXR) activation by small molecules, qHTS assay (AID 1346983); conditions: rPXR luciferase reporter cells, One-Glo luminescence, 24 h; max activation: stronger effect = higher value; also: nearly all actives have a fitted effect of over 20% in size
Sequence of Nuclear receptor subfamily 1 group I member 2 (Rattus norvegicus) (Q9R1A7 whole entry, looked up): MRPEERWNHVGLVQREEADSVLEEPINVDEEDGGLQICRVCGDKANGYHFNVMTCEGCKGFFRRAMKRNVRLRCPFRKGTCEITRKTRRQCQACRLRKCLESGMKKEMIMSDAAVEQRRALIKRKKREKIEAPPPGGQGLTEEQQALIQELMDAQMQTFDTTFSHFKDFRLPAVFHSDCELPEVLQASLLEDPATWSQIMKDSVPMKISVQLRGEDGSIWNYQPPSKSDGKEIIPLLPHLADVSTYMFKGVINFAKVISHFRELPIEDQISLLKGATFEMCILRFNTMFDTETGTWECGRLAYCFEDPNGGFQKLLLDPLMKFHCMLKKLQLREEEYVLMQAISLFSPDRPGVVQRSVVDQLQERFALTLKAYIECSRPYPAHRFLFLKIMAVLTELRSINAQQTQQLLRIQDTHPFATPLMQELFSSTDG
Method in brief: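 Luminescent readout (One-Glo luciferase, 30 min room temperature) followed 24 hr compound treatment at 37 C of rPXR cells plated 2,000 per well and preincubated 5hr; qHTS format with compounds delivered in DMSO.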
% is scaled to controls: 0 for no effect and ±100 for the full control effect.

CCCn1cnc2c1c(=O)n(CCCCC(C)=O)c(=O)n2C
inactive: Potency [1] | Potency [2] | Potency [3] | Potency [4] | Potency [5]

O=C1CCC(=O)O1
inactive: Potency [1] | Potency [2] | Potency [3] | Potency [4] | Potency [5]

CC(C)Cc1ccc(C(C)C(=O)OCc2ccccn2)cc1 (configuration not stated)
inactive: Potency [1] | Potency [2] | Potency [3] | Potency [4] | Potency [5]

O=C(O)C1(C(=O)O)CCC1.[NH2-].[NH2-].[Pt+2]
inactive: Potency [1] | Potency [2] | Potency [3] | Potency [4] | Potency [5]

O=[N+]([O-])c1cccc(S(=O)(=O)O)c1
inactive: Potency [1] | Potency [2] | Potency [3] | Potency [4] | Potency [6]
active: Potency [7] 7.21 µM

CC(C)(C)Cl
inactive: Potency [1] | Potency [2] | Potency [3] | Potency [4] | Potency [6] | Potency [7]

O[C@@H](COc1cccc2ncccc12)CN1CCN(C2c3ccccc3[C@@H]3[C@H](c4ccccc42)C3(F)F)CC1 (some centres not stated)
active: Potency [1] 23.7 µM | Potency [3] 16.8 µM | Potency [6] 21.1 µM | Potency [5] 1.19 µM | Potency [7] 11 µM
inactive: Potency [2] | Potency [4]

O=C(O)c1ccc(-n2nc(-c3ccccc3O)nc2-c2ccccc2O)cc1
inactive: Potency [1] | Potency [2] | Potency [4] | Potency [5]
active: Potency [3] 18.8 µM

O=C(O)c1ccco1
inactive: Potency [1] | Potency [2] | Potency [3] | Potency [4] | Potency [6] | Potency [5] | Potency [7]

COCCCN1CCC(NC(=O)c2cc(Cl)c(N)c3c2OCC3)CC1
inactive: Potency [1] | Potency [2] | Potency [3] | Potency [4] | Potency [6]
active: Potency [7] 3.89 µM

Nc1ccccc1S(=O)(=O)c1ccccc1
inactive: Potency [1] | Potency [2] | Potency [3] | Potency [4] | Potency [6] | Potency [7]

C[C@@H](c1ncncc1F)C(O)(Cn1cncn1)c1ccc(F)cc1F (some centres not stated)
inactive: Potency [1] | Potency [2] | Potency [3] | Potency [4] | Potency [6] | Potency [7]

CN(Cc1ccc(C(C)(C)C)cc1)Cc1cccc2ccccc12
inactive: Potency [1] | Potency [2] | Potency [3] | Potency [4] | Potency [6] | max activation [8] 1.25%
active: Potency [7] 0.347 µM

C=C(C)C(=O)OCCO
inactive: Potency [1] | Potency [2] | Potency [3] | Potency [4] | Potency [6] | Potency [7]

Source: PubChem BioAssay (Tox21)
